The values that follow come from PubChem BioAssay.

Each structure is given as a SMILES string. The source made the active and inactive calls.

Test [1] relates to Plasmodium falciparum Sir2 (PF13_0152, Sir2A). The experiment in a line: Plasmodium falciparum Sir2A binding compounds – biochemical, small-molecule microarray, 635 nm fluorescence, primary screen (AID 1098).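 Also: score merges spot fluorescence intensity with its signal-to-noise ratio.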 Particulars: fluorescence 635 nm, higher = more signal.
The nature of test [2]: probe aDKK1 binding to arrayed compounds – biochemical, biotinylated probe, 635/667 nm fluorescence, primary screen (AID 1099).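 Also: score merges 667nm spot fluorescence with signal to noise across triplicate slides; reference of the scale not given here.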 Particulars: small-molecule microarray, higher = more signal.
Test [3] can be described thus: probe aCHRDL2 binding to arrayed compounds – biochemical, biotinylated probe, 635/667 nm fluorescence, primary screen (AID 1100). As to conditions: small-molecule microarray, higher = more signal.
Test [4] is described as follows: change in splice reporter luminescence, either direction, cell-based, HEK293, spliceosome inhibition project, primary screen (AID 1101).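 Also: HEK293 cells carrying a splicing-competent luciferase reporter gene; test concentration not given here.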 As to conditions: HEK293 splicing luciferase reporter, 24 h, higher = more signal, called active from +8 up or from −8 down. For orientation: In a reporter assay the amount or activity of a reporter protein is the signal.
Test [5] addresses Fibroblast growth factor 10 (Homo sapiens) (UniProt O15520). The experiment in a line: compounds binding fibroblast growth factor 10 – biochemical, small-molecule microarray, 635 nm fluorescence, primary screen (AID 1102). Particulars: FGF10 binding, fluorescence 635 nm, higher = more signal.
In test [6] the test system is glycogen synthase kinase-3 (GSK3A per assay name; protocol says GSK3B). The experiment in a line: compounds binding glycogen synthase kinase-3 – biochemical, small-molecule microarray, 635 nm fluorescence, GSK3A, primary screen (AID 1103). Also: the record names both GSK3A and GSK3B. As to conditions: fluorescence 635 nm, higher = more signal.
Test [7] deals with Epidermal growth factor receptor (Homo sapiens) (UniProt P00533). The experiment in a line: compounds binding epidermal growth factor receptor – biochemical, small-molecule microarray, 635 nm fluorescence, primary screen (AID 1104).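 Also: score merges 667 nm emission intensity with spot signal to noise over triplicate slides.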 As to conditions: EGFR binding, higher = more signal.
Test [8] addresses Follistatin-related protein 3 (Homo sapiens) (UniProt O95633). Kind of test: compounds binding follistatin-related protein 3 – biochemical, small-molecule microarray, 635 nm fluorescence, primary screen (AID 1105).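 Also: score merges emission near 667 nm and signal to noise per printed spot across three slides.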 As to conditions: FSTL3 binding, higher = more signal.
Test [9] concerns the target Dickkopf-related protein 1 (Homo sapiens) (UniProt O94907). The experiment in a line: small molecules binding DKK1 protein – biochemical, small-molecule microarray, 635 nm fluorescence scan, primary screen (AID 1106).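 Also: score merges emission near 667 nm with signal to noise over three replicate slides.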 Particulars: higher = more signal.
Test [10] deals with Inhibin beta A chain (activin A). Kind of test: small molecules binding activin A – biochemical, small-molecule microarray, 635 nm fluorescence scan, primary screen (AID 1107).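 Also: mouse activin A protein probed at 4.33 µg/mL on printed slides; score merges bound-protein fluorescence near 667 nm with spot signal-to-noise.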 Particulars: INHBA, higher = more signal.

Sequence of Epidermal growth factor receptor (Homo sapiens) (P00533 whole entry, looked up): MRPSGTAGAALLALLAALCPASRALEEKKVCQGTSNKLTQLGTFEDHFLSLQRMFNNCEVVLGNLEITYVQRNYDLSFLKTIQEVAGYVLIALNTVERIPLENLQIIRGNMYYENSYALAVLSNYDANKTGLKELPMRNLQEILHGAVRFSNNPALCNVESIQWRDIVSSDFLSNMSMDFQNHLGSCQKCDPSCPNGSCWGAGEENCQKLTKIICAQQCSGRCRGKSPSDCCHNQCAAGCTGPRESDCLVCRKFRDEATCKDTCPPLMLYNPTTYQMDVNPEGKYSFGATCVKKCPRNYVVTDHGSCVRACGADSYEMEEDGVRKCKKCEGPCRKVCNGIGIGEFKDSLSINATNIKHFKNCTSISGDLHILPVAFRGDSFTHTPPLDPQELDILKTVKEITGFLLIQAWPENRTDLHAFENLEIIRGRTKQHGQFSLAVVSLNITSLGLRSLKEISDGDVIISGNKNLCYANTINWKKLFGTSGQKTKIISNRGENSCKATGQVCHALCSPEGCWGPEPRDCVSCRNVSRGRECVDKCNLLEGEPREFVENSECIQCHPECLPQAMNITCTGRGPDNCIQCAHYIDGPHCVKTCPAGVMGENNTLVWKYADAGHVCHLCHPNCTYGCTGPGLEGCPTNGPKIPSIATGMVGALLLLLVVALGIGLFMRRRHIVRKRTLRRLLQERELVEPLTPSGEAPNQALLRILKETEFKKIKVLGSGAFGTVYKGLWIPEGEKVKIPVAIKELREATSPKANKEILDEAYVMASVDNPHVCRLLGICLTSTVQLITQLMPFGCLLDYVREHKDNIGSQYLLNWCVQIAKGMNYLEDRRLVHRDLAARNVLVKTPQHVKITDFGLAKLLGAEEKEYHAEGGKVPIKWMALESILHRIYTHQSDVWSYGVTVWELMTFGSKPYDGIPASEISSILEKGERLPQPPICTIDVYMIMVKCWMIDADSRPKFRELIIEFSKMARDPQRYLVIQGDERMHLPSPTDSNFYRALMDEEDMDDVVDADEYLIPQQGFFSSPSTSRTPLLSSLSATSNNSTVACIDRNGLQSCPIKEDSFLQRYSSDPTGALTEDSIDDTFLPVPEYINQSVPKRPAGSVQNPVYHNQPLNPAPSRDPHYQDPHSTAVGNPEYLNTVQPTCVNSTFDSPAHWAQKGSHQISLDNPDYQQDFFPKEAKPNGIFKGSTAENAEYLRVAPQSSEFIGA
Sequence of Follistatin-related protein 3 (Homo sapiens) (O95633 whole entry, looked up): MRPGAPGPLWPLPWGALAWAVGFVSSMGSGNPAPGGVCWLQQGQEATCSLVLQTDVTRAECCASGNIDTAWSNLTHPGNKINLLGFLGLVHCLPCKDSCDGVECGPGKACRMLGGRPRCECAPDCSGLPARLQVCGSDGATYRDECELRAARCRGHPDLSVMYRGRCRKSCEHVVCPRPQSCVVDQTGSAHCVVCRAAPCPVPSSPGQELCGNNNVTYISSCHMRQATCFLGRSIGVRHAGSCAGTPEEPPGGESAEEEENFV
Sequence of Dickkopf-related protein 1 (Homo sapiens) (O94907 whole entry, looked up): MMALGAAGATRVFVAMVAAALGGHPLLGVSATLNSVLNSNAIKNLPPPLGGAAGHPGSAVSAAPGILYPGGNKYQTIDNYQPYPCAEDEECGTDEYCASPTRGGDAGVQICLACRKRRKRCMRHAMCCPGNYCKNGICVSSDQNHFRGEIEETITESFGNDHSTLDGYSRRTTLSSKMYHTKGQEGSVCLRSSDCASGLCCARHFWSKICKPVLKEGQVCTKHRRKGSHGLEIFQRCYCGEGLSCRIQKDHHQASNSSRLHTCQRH
Sequence of Fibroblast growth factor 10 (Homo sapiens) (O15520 whole entry, looked up): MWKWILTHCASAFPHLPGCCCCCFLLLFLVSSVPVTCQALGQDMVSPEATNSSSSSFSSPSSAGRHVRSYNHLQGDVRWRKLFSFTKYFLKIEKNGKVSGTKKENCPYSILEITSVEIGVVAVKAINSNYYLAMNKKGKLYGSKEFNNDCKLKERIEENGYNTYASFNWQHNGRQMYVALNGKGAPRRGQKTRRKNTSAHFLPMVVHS

Regarding `CC(C)C[C@@H]1NC(=O)[C@H]2C[C@@H](C(=O)NCCCCCCN(C)C)[C@@H](c3ccc(O)cc3)N2C1=O`, the composite z-score is 1.44 in test [1]; 0.158 in test [2]; -0.0008 in test [3]; 1.2 in test [5]; 1.32 in test [6]; 0.653 in test [7]. For the same compound, the figures for the composite z-score in [8], in test [9] and in test [10] were 1.13, 1.4 and 1.12, respectively. In [4], the z-score was 0.561 (inactive).

Regarding `CC1CC/C=C\[C@H]2OC34C=CCN(C(C)(C)C)C(=O)[C@H]3N(CCCCCCO)C(=O)[C@@H]4C2C(=O)O1` (stereo not given in full), the composite z-score in [1] was 2.05; in [2], -0.0908; in test [3] it was 0.416; in [5], 0.0444; in [6], -0.615; in [7], -0.777. The results for the composite z-score in [8], in test [9] and in test [10] were -0.568, -0.957 and 1.13, respectively. In addition, the z-score in test [4] is -0.0517 (inactive).

Regarding `[N-]=[N+]=NCc1ccccc1C[C@]1(C(=O)O)N=C(c2ccc(OCCCO)cc2)O[C@H]1c1ccccc1N=[N+]=[N-]`, the composite z-score is 1.17 in test [1]; 0.621 in test [2]; 0.435 in [3]; 1.12 in [5]; 1.16 in test [6]; 0.386 in [7]. In addition, the composite z-score was 0.737 in test [8], 0.0572 in test [9] and 0.303 in [10]. Also, the z-score in [4] is -3.66 (inactive).

In the case of `C=C(COC)/C(=C/C[C@@H](OC(C)=O)c1ccc(OCCO)cc1)c1cc(C(=O)OC)ccc1OC`, the composite z-score in test [1] is 1.22; in [2], 0.455; in test [3], -0.103; in test [5] it was 1.54; in test [6], 0.794; in test [7], 0.265. The composite z-score in [8] is 1.27; in test [9] it was 0.43; in test [10] it was 0.884. In addition, the z-score in test [4] was 0.585 (inactive).

For `COc1ccc(NN2C(C(O)c3ccc([N+](=O)[O-])cc3)C=CC3C(=O)N(C4CCCCC4)C(=O)C32)cc1` (stereo not given), the composite z-score in test [1] is 0.562; in [2], 0.627; in test [3], 0.879; in test [5] it was 0.355; in [6] it was 0.909; in [7], -0.188. Also, the composite z-score in test [8] was 0.73; in test [9] it was -0.281; in test [10], 0.921. In [4], the z-score was 0.393 (inactive).

`COc1ccc(C(O)C2C=CC3C(=O)N(c4ccccc4)C(=O)C3N2Nc2ccc(C(C)C)cc2)cc1OCc1ccccc1` (stereo not given): the composite z-score in test [1] is 1.5; in test [2], 1.17; in [3], 1.27; in [5] it was 0.889; in [6], 1.27; in test [7], 0.207. For the same compound, the composite z-score in test [8] is 1.29; in test [9], -0.213; in test [10], 0.521. Moreover, in test [4], the z-score was -0.00529 (inactive).

Turning to `COc1ccc(C(=O)O[C@H]2CC[C@]3(C)C4=C(CCC3C2(C)C)[C@]2(C)CC[C@H]([C@H](C)CCCC(C)C)[C@@]2(C)CC4)cc1` (stereo not given in full), the composite z-score was 0.0931 in [1]; -0.287 in test [2]; -0.384 in test [3]; 0.205 in test [5]; 0.751 in [6]; 0.302 in test [7]. Moreover, the composite z-score in test [8] came out at 0.561; in test [9], 0.458; in test [10] it was 0.225. In addition, the z-score in [4] was -0.968 (inactive).

As to `COCCOC(=O)N1C(=O)[C@@]2(c3cc(C#CCCO)ccc31)[C@H](C(=O)Nc1nc3ccccc3s1)[C@H]1C(=O)O[C@H](c3ccccc3)[C@H](c3ccccc3)N1[C@@H]2c1ccc(OCCO)cc1`, the composite z-score in [1] is 1.27; in [2] it was 0.385; in [3], -0.284; in test [5], 1.11; in [6], 0.687; in test [7], 0.432. The composite z-score in test [8] came to 1.2; in test [9], 0.31; in test [10], 0.0763. Also, the z-score in test [4] was -0.021 (inactive).

With `COCCOC(=O)N1C(=O)[C@@]2(c3ccccc31)[C@H](c1ccccc1OCCO)N1[C@H](c3ccccc3)[C@H](c3ccccc3)OC(=O)[C@H]1[C@@H]2C(=O)Nc1nc2ccccc2s1`, the composite z-score in test [1] came to 1.4; in [2], 0.262; in test [3], 0.245; in test [5], 1.1; in test [6] it was 1.32; in test [7], 0.661. Moreover, the composite z-score in test [8] was 1.34; in test [9] it was 0.476; in [10], 0.0911. Also, in [4], the z-score is -0.968 (inactive).

Take `CCCC=C(CCC)[C@@H](NS(=O)(=O)c1cccs1)c1ccc(C(=O)OC)cc1`: the composite z-score is 0.565 in [1]; 0.922 in [2]; 1.18 in test [3]; 0.77 in test [5]; 1.19 in test [6]; -0.122 in [7]. Moreover, the composite z-score was 0.622 in test [8], -0.569 in test [9] and -0.0034 in test [10]. The z-score in [4] was 3.75 (inactive).

With `C=CCC(OC(C)=O)[C@@H]1[C@@H](N(Cc2ccc(-c3ccccc3)cc2)C(=O)Cc2ccc(F)cc2)c2cc(OCCCO)ccc2N1C(=O)c1ccc(-c2ccccc2)cc1` (stereo not given in full), the composite z-score was 0.152 in test [1]; -0.0501 in test [2]; 0.216 in test [3]; 0.152 in test [5]; -1.02 in [6]; -0.376 in test [7]. For the same compound, the figures for the composite z-score in [8], in test [9] and in test [10] were 0.268, -0.282 and 0.778, respectively. Moreover, in [4], the z-score is -2.23 (inactive).

In the case of `CC(C)(C)OC(=O)CC[C@@]1(C(N)=O)N=C(c2ccc(OCCCO)cc2)O[C@@H]1c1ccccc1`, the composite z-score in test [1] is 1.19; in test [2], 0.307; in [3] it was 0.666; in [5], 0.958; in [6] it was 1.15; in test [7], -0.467. For the same compound, the composite z-score in test [8] is 0.0089; in [9], -0.534; in [10], 0.557. Moreover, the z-score in test [4] was -0.0742 (inactive).

`COC(=O)c1c(CC[C@@H](CO)NC(=O)N[C@H](Cn2cc(Cc3ccccc3)nn2)C(C)C)oc(C(C)=O)c1C(=O)OC`: the composite z-score in [1] is 0.751; in test [2], -0.195; in [3], -0.457; in test [5], 1.16; in test [6], 0.544; in [7], -0.172. The composite z-score stood at 0.678 in [8], 0.857 in [9] and 0.509 in [10]. Moreover, the z-score in test [4] was -0.781 (inactive).

As for `CN1C(=O)C2C=CC(C(O)C3CC=CCC3)N(NC(=O)OC(C)(C)C)C2C1=O` (stereo not given), the composite z-score amounted to 0.701 in test [1]; 0.0347 in test [2]; 0.16 in test [3]; 0.796 in [5]; 1.12 in [6]; 0.933 in test [7]. For the same compound, the values for the composite z-score in [8], in test [9] and in test [10] were 1.23, 0.347 and 1.03, respectively. The z-score in test [4] was 1.61 (inactive).
